Source: PubChem BioAssay AID504834 (National Center for Advancing Translational Sciences (NCATS), 2011)
Several values for one entry are separate records, joined by “and”; a condition that tells them apart may be missing. Equal values may be shown once. Screen size: about 320,000 compounds; about 22,000 (6.9%) were called active. About 27% were inconclusive and are not listed. Shown is part of a subset that was picked to be rich in actives. A number with no mark means an inactive call. The call rests on the fitted dose curve; in most records, active means well fitted inhibition curve with a large enough effect; inconclusive means small, poorly fitted or top-dose-only effect, or another doubt; inactive means no such curve, though single readings can be large or run the other way.

Experiment: Primary qHTS for delayed death inhibitors of the malarial parasite plastid, 96 hour incubation
Details: P. falciparum luciferase reporter growth; series mostly up to 28.7 µM; activity change, negative = inhibition: at the top concentration
From the text: The goal of this screen is to discover new antimalarial compounds that act by inhibiting the development of the apicoplast in the malarial parasite Plasmodium falciparum. The biochemical processes that make this organelle essential for erythrocytic stage parasites are not well understood. However, antibiotics such as azithromycin and tetracycline, which target the apicoplast translational machinery, have a potent antimalarial effect.
We have developed a cell-based assay that measures parasite growth based on the expression of an integrated copy of a firefly luciferase reporter. To detect small molecules that cause this "delayed death" phenotype, erythrocytes infected with the luciferase-expressing parasites were incubated with compounds for either one or two generations, corresponding to 48 and 96 hours, respectively. Compounds that inhibit parasite growth in the second generation, but not the first, should be enriched in antimalarials that target the apicoplast. Growth inhibition is detected by a decrease in luciferase activity.
Assay Provider: David Fidock and Eric Ekland, Columbia University
Keywords: NIH Roadmap, MLPCN, MLI, MLSMR, qHTS, NCGC, qHTS, malaria, luciferase, viability
Four microliters of infected erythrocytes (2% hematocrit, 0.05% parasitemia final concentration) in culture medium were dispensed and the plates incubated for 96 hours at 37 C in 5% CO2. Two microliters of luciferase detection reagent was added and luminescence was detected by a ViewLux (PerkinElmer) reader.
On the % scale 0 is the no-effect control and ±100 the full control effect; potency means the concentration at half of the fitted maximal effect.

| Compound | activity change, negative = inhibition | Potency |
| --- | --- | --- |
| CCOC(=O)c1sc2nc(C)[nH]c(=O)c2c1C | -1.31% | – |
| COc1ccc(C2/C=C\CN(S(=O)(=O)c3cccs3)CC(=O)N2Cc2ccc(F)cc2)cc1 (stereo not drawn) | – | 10.4 µM (active) |
| Cn1sc(NC(=O)c2ccccc2)nc1=O | 20% | – |
| CC(C)c1ccc2c(c1)c(SC(C)(C)C)c(CC(C)(C)C(=O)O)n2Cc1ccc(Cl)cc1 | – | 7.38 µM (active) |
| Cc1ccc(S(=O)(=O)NCCC(=O)Nc2ccc(C)c(Cl)c2)cc1C | -21.6% | – |
| CCOC(=O)c1ccc(NC(=O)CNC(=O)c2ccco2)cc1 | 254% | – |
| CC(=O)NCC(=O)N1CCC(n2nccc2NC(=O)CCCc2ccccc2)CC1 | 21.2% | – |
| COc1cc(/C=C/C(=O)O)cc(S(=O)(=O)Nc2ccccc2C(=O)NCCc2ccccc2)c1OC | 24.5% | – |
| COc1ccc(NC(=O)CS(=O)(=O)c2ccccc2)cc1 | 0.182% | – |
| CC(=O)c1ccc(NC(=O)CCc2nnc3ccc(NCc4ccco4)nn23)cc1 | 15.2% | – |
| NC1=NC(=O)S/C1=C\c1ccc(O)cc1 | -5.18% | – |
| CN(Cc1ccccc1)C(=O)C1CCCN(c2ncnc3c2nc2n3CCCCC2)C1 (stereo not drawn) | – | 14.7 µM (active) |
| Cc1nnc(Sc2nc3c(c(=O)[nH]c(=O)n3C)n2Cc2ccccc2)s1 | -11.4% | – |
| Cc1ccc(C(=O)NCC(=O)O)cc1S(=O)(=O)N1CCCCC1 | -3.2% | – |
| COC(=O)c1ccccc1NC(=O)CSc1ccccn1 | – | 2.94 µM (active) |
| CCC(=O)NCc1cc(-c2nn(C)c(=O)c3ccccc23)ccc1OC | 28.6% | – |
| CC(=O)c1sc(NC(=O)c2ccc(C)cc2)nc1C | 102% | – |
| COc1ccc([N+](=O)[O-])cc1-c1nc2ccccc2nc1-c1ccccc1 | -2.77% | – |
| CC(=O)N1c2ccc(S(=O)(=O)N3CCCC(C(=O)Nc4cccc(F)c4)C3)cc2CC1C (stereo not drawn) | – | 11.7 µM (active) |
| CS(=O)(=O)Nc1ccccc1N=C(c1ccccc1)c1ccccc1 | 3.7% | – |
| CCOC(=O)C1CCc2nc3ccccc3c(=O)n21 (stereo not drawn) | 18.4% | – |
| O=C(CSc1nnc(SCc2ccc(F)cc2)s1)Nc1ccc(C(=O)O)cc1 | 175% | – |

| Compound | activity change, negative = inhibition | Potency |
| --- | --- | --- |
| NC(=O)c1nnsc1-c1ccc(-c2snnc2C(N)=O)cc1 | 79.6% | – |
| Cn1c(CC2Sc3ccccc3NC2=O)nnc1SCC(=O)c1ccc(Cl)cc1 (stereo not drawn) | -8.32% | – |
| O=C1[C@@H]2C(Cc3ccc(O)cc3)NC3(C(=O)Nc4ccc(F)cc43)[C@@H]2C(=O)N1c1ccc(F)cc1 (stereo partly drawn) | -3.79% [at 5.75 µM] | – |
| Cc1ccc(S(=O)(=O)NCC2CCC(C(=O)N3CCOCC3)CC2)cc1 (stereo not drawn) | 5.81% | – |
| C/C(=N\N(C)C)c1ccc(OCCOc2ccc([N+](=O)[O-])cc2)cc1 | -2.03% | – |
| O=C(Cc1ccc(S(=O)(=O)N2CCOCC2)s1)NCCC(c1ccccc1)c1ccccc1 | – | 7.38 µM (active) |
| Cc1ccc(NC(=O)NC(=O)c2ccccc2)cc1F | 9.94% | – |
| C=Cc1ccc(C(=O)N2CCCC(CCC(=O)N3CCN(c4ccccn4)CC3)C2)cc1 (stereo not drawn) | 37.2% | – |
| COc1ccc(S(=O)(=O)Nc2cc(C)on2)cc1NC(C)=O | 8.11% | – |
| COc1ccccc1CN(C)C(=O)C1(c2ccc(Cl)cc2)CC1 | – | 9.28 µM (active) |
| CCc1ccccc1NC(=O)CCOc1ccccc1 | -7.11% | – |
| CC(=O)c1ccc(S(=O)(=O)N2CCC3(CC2)OCCO3)cc1 | -2.99% | – |
| CCOc1cccc(SCc2noc(C(=O)NC(C)C)c2C(=O)O)c1 | 72.9% | – |
| CCCCCN(C(=O)CCC(=O)OCC(=O)NCc1ccc(OC)cc1)c1c(N)n(CCCC)c(=O)[nH]c1=O | 26.9% | – |
| CCOc1ccc(S(=O)(=O)N2CCCC(C(=O)N3CCC(C(N)=O)CC3)C2)cc1Cl (stereo not drawn) | 26.6% | – |
| COc1ccc(C(=O)CN(C(=O)c2ccc(Cl)cc2)N2C(=O)c3ccccc3C2=O)cc1 | -5.05% | – |
| Cc1cc(C)cc(N(CCC#N)C(=O)CN2C(=O)NC3(CCCC3)C2=O)c1 | 13.1% | – |
| COc1ccc(OC)c(NC(=O)c2ccc3c(c2)CCN3S(C)(=O)=O)c1 | 4.71% | – |
| Cc1ccc(C)c(NC(=O)COC(=O)CSc2ccccc2)c1 | -20.2% | – |
| Cc1cc(C)c(S(=O)(=O)N(C)CC(=O)NCC2CCCO2)c(C)c1 (stereo not drawn) | 61.1% | – |
| O=C(O)c1ccc(S(=O)(=O)N2CCOCC2)o1 | 32.6% | – |
| Cc1ccc(C(=O)Nc2ccn(C)n2)cc1 | 33.8% | – |

| Compound | activity change, negative = inhibition | Potency |
| --- | --- | --- |
| CC(C)Cn1c(N)c(C(=O)COC(=O)C2CCCN2C(=O)c2cccs2)c(=O)n(C)c1=O (stereo not drawn) | 2.49% | – |
| COc1ccc(CCNC(=O)Cn2c(=O)n(CC3CCCO3)c(=O)c3ccccc32)cc1OC (stereo not drawn) | -9.63% | – |
| O=C(NNC(=O)C1CCCC1)c1ccc(F)cc1 | 9.74% | – |
| NC(=O)COC(=O)/C=C/c1ccc2ccccc2n1 | 0.945% | – |
| COc1ccc(SCCN2CCN(CC(C)C)CCC2=O)cc1 | 39.1% | – |
| O=C(CCc1nc(-c2ccccc2)no1)Nc1cccc(C(=O)NC2CC2)c1 | -21.5% | – |
| COc1ccccc1C(=O)NNC(=O)c1ccc(NC(=O)c2ccccc2)cc1 | 19.4% | – |
| O=C(O)c1cc([N+](=O)[O-])c(Nc2cccc3ccccc23)c([N+](=O)[O-])c1 | – | 3.29 µM (active) |
| COc1ccc(N2CC(NS(=O)(=O)c3ccc4ccccc4c3)CC2=O)cc1 (stereo not drawn) | 31.1% | – |
| O=C(NNC(=O)c1ccco1)Nc1ccccc1 | 0.862% | – |
| O=C1CCCCC(=O)c2ccccc2N1 | 279% | – |
| CSC1=N/C(=C\C=C\c2cccs2)C(=O)S1 | – | 5.22 µM (active) |
| CC(=O)N1CCC(N(C(=O)Nc2ccc(Cl)cc2)C(C)C)CC1 | -2.03% | – |
| CC(C)CN(C(=O)CSc1nncn1C)C1CCS(=O)(=O)C1 (stereo not drawn) | 45.5% | – |
| Cc1ccc(OCC(=O)Nc2ccc(N3CCN(C(=O)c4ccco4)CC3)cc2)c(C)c1 | 124% | – |
| O=S(=O)(Cc1nnnn1-c1ccccc1)c1ccccc1 | -15.4% | – |
| CC1CC(=O)Nc2ccccc2N1C(=O)COc1ccc2cc(Br)ccc2c1 (stereo not drawn) | -10.8% | – |
| NC(=O)CC(NC(=O)Cc1ccc(Br)cc1)c1ccc(NC2CC3CCC2C3)c([N+](=O)[O-])c1 (stereo not drawn) | – | 11.7 µM (active) |
| [O-][N+]12CCCCC1CCCC2CO (stereo not drawn) | 2.61% | – |
| Cc1cccn2c(=O)nc(SCC(=O)NCc3ccccc3Cl)nc12 | -16.4% | – |
| O=C(CSc1n[nH]c(-c2cccs2)n1)N1CCCCC1 | 26.9% | – |
| COc1cccc(NC(=O)[C@H](Cc2c[nH]c3ccccc23)NC(=O)[C@@H]2Cc3ccccc3CN2)c1 | – | 11.7 µM (active) |

| Compound | activity change, negative = inhibition | Potency |
| --- | --- | --- |
| Cn1c2ccccc2c2cc(/C=C(\NC(=O)c3ccccc3)C(=O)NCC(=O)O)ccc21 | -24.1% | – |
| Cc1cccc(C(=O)Nc2ccc(Oc3cnccn3)cc2)c1 | 63.5% | – |
| Cc1cc(N/N=C/c2ccccc2F)c2ccccc2n1 | 2.63% | – |
| COc1cccc(NC(=O)N2CCC(NC(=O)C(Cc3cccc(C)c3)NC(C)=O)CC2)c1 (stereo not drawn) | -1.88% | – |
| O=S(=O)(c1ccc(F)cc1)N1CCN(C(=S)NCc2ccco2)CC1 | – | 0.657 µM (active) |
| O=S(=O)(NC1CC1)c1ccc(F)c(F)c1 | 48.9% | – |
| O=S(=O)(Nc1ccccc1Br)c1cccs1 | 9.4% | – |
| CNC(=O)c1[nH]cnc1C(=O)N[C@@H](CC(C)C)C(=O)OC(C)(C)C | 0.082% | – |
| Cn1ncc2c(N3CCCCC3)nc(NCCCO)nc21 | 60.5% | – |
| Brc1ccc(C2CC(c3ccccc3)=Nc3ccccc3N2)cc1 (stereo not drawn) | -26% | – |
| CCN(CC)CCCN=C(N)N | 45.7% | – |
| CC1(C)NC(=O)N(CC(=O)N2CCN(S(=O)(=O)c3ccccc3F)CC2)C1=O | -1.59% | – |
| Cc1cccc2cc3c(N)c(C(=O)N4CCCc5ccccc54)sc3nc12 | – | 11.7 µM (active) |
| CCCN(CC(=O)Nc1ccccc1OC)C(=O)CCC(=O)c1ccc(F)cc1 | 1.55% | – |
| CCOC(=O)CSc1nnc(-c2ccco2)n1C | -14.9% | – |
| O=CN1CCN(C(=O)c2ccc3c(c2)OCO3)CC1 | -14% | – |
| CC(C)S(=O)(=O)c1csc(NC(=O)Nc2ccc(Cl)cc2)c1Cl | – | 1.17 µM (active) |
| CCOC(=O)c1nnn(-c2nonc2-n2cccc2)c1CN1CCC(C(=O)OCC)CC1 | – | 0.928 µM (active) |
| C#CCOCCOCCOCCNc1nc(N2CCN(C(=O)[C@H](CCC(=O)O)n3cc(C(N)CO)nn3)CC2)nc(N2CCN(C(=O)[C@H](CCCCN)n3cc(C(N)CC(C)C)nn3)CC2)n1 (stereo partly drawn) | 79.2% | – |
| Cc1c(Cl)c([N+](=O)[O-])nn1CCCC(=O)Nc1cc(Cl)ccc1Cl | -31.1% | – |
| CN1CCN(c2ncc3c(n2)CC(c2ccccc2F)CC3=O)CC1 (stereo not drawn) | 40.8% | – |
| Cc1cc(C)c2c(-n3cccc3)c(NC(=O)OCc3ccccc3)sc2n1 | – | 13.1 µM (active) |

| Compound | activity change, negative = inhibition | Potency |
| --- | --- | --- |
| CC(NCC(=O)Nc1cc(Cl)cc(Cl)c1)c1ccccc1 (stereo not drawn) | -15.4% | – |
| COc1ccc(-c2[nH]nc3c2C(c2ccncc2)C(C#N)=C(N)O3)cc1 (stereo not drawn) | – | 4.65 µM (active) |
| CCOC(=O)c1sc(N)c(C#N)c1COC(=O)C1=COCCO1 | 0% | – |
| CCc1ccc(OCC2c3cc(OC)c(OC)cc3CCN2C(C)=O)cc1 (stereo not drawn) | 3.03% | – |
| O=C(COC(=O)/C=C/c1cn(-c2ccccc2)nc1-c1cccnc1)Nc1ccc(Cl)cc1Cl | -12.5% | – |
| Cc1ccc(-c2csc(SCC(=O)Nc3cc(C)on3)n2)cc1 | -16.1% | – |
| COc1nnc(-c2ccc(C)c(S(=O)(=O)N(C)C)c2)c2ccccc12 | 0% | – |
| O=C(N/N=C/C=C/c1ccccc1)C1CC1(c1ccccc1)c1ccccc1 (stereo not drawn) | – | 10.4 µM (active) |
| Cc1ccc(Cn2c(C)c3cnn(CC(=O)NCc4ccccn4)c(=O)c3c2C)cc1 | 31.5% | – |
| CCO[C@H]1OC(C(=O)N2CCN(Cc3ccccc3)CC2)=C[C@@H](c2cn(C(C)=O)c3ccccc23)[C@@H]1CCCO | – | 9.28 µM (active) |
| Cn1c(=O)[nH]c(=O)c2c1nc(N1CCCCCC1)n2CC(=O)c1ccccc1 | -12.3% | – |
| O=C(O)C1CC(=O)N(Cc2cccnc2)C1 (stereo not drawn) | -6.43% | – |
| Cc1ccccc1NC(=O)C(C)OC(=O)CCC(=O)N(CC(C)C)c1c(N)n(CC(C)C)c(=O)[nH]c1=O (stereo not drawn) | 4.86% | – |
| COc1cc(CN2CCC(C(N)=O)CC2)ccc1OCc1ccccc1 | 60% | – |
| Cc1cccc(C)c1NC(=O)CS(=O)CC(=O)N1CCN(c2ccccc2)CC1 (stereo not drawn) | 36.4% | – |
| CC(=O)N(Cc1cc(=O)[nH]c2ccccc12)c1ccc(C)cc1C | -0.0262% | – |
| CC(C)C[C@H](CO)Nc1nc(N(C)c2cccc(Cl)c2)c2ncn(C(C)C)c2n1 | – | 13.1 µM (active) |
| COc1ccc(NC(=O)/C(Cl)=C(/Cl)S(=O)Cc2ccc(C)cc2)cn1 (stereo not drawn) | 0% | – |
| CN(C(=O)CSc1nnnn1-c1ccccc1)C1CCCCC1 | 1.42% [at 5.75 µM] | – |
| CCCCN(CCCC)CCC(O)c1cc2c(Cl)cc(Cl)cc2c2cc(C(F)(F)F)ccc12 (stereo not drawn) | – | 2.6 nM (active) and 2.9 nM (active) |
